DT40 TDP1 no CPT = qHTS for Inhibitors of human tyrosyl-DNA phosphodiesterase 1 (TDP1): qHTS in cells in absence of CPT; DT40 Tdp1-/- hTDP1 cells, no CPT, ATP luminescence, 48 h; Potency, µM (doses to about 46.2 µM), for inactives: at the top dose activity change, negative = growth inhibition, usual class: inhibitors; actives 15% (n = 420,000); note: potency is the fitted concentration of half-maximal effect; nearly all actives have a fitted effect of over 55% in size
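Seeded 400 DT40-hTDP1 cells/well (vehicle DMSO, no 20 nM CPT); pinned compounds; ≥48 hr at 37 °C; CellTiter-Glo luminescence as viability measure.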
HT1080NT lethal = qHTS for induction of synthetic lethality in tumor cells producing 2HG: qHTS for the HT-1080-NT fibrosarcoma cell line; HT-1080-NT fibrosarcoma viability, CellTiter-Glo ATP luminescence, 48 h; Potency, µM (titrated, usually from 46.1 µM), for inactives: at the top dose activity, negative = less viability, hits mostly cytotoxic; actives 1.6% (n = 360,000);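 note: NT is the 2HG producing partner of a matched IDH1 knockdown line; potency is the fitted concentration of half-maximal effect; 0% = DMSO-treated cells and -100% = media-only wells without cells; nearly all actives have a fitted effect of over 55% in size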
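Viability by CellTiter-Glo luminescence after 48 h compound exposure at 37C of HT-1080-NT cells (750/well, RPMI, 5% FBS). % activity scaled between DMSO wells and medium-only wells, then curve-fitted and categorized by curve class.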
IL1B secr inh = qHTS for Inhibitors of Inflammasome Signaling: IL-1-beta AlphaLISA Primary Screen; THP-1 LPS/ATP IL-1B secretion, AlphaLISA, 16 h; active compounds read low; activity change, % at 57.5 µM; actives 4.7% (n = 360,000); in the data active = activity change below about -50%; inconclusive = mostly about -30% to -49%
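THP-1 cells pretreated 1 hr with compounds (up to 57.5 uM final), then stimulated with LPS (250 ng/mL final) plus ATP (1.25 mM final); secreted IL-1B measured by AlphaLISA after 16 hr, decreased signal indicating inhibition.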
DT40 TDP1 CPT = qHTS for Inhibitors of human tyrosyl-DNA phosphodiesterase 1 (TDP1): qHTS in cells in presence of CPT | chicken DT40 Tdp1-/-;hTDP1 cells + 20 nM CPT, ATP luminescence, 48 h | Potency, µM (top dose mostly 46.2 µM), for inactives: at the top dose activity change, negative = growth inhibition, usual class: inhibitors | actives 12% (n = 420,000); note: potency is the fitted concentration of half-maximal effect; nearly all actives have a fitted effect of over 55% in size
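Chicken DT40 Tdp1-/- cells stably complemented with human TDP1 were seeded at 400 cells/well in medium containing 20 nM camptothecin, exposed to pin-transferred compounds, and grown at 37 °C for at least 48 hr. Viability was read as ATP luminescence.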
HT1080 IDH1KD tx = qHTS for induction of synthetic lethality in tumor cells producing 2HG: qHTS for the HT-1080-IDH1KD cell line | HT-1080 IDH1 knockdown viability, ATP luminescence, 48 h | Potency, µM (top dose mostly 46.1 µM), inactives show top-dose activity, negative = toxicity, most hits filed as cytotoxic | actives 2% (n = 360,000) | AID 686971, 2013;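 note: potency is the fitted concentration of half-maximal effect; 0% = DMSO wells and -100% = cell-free medium wells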
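% activity derives from luminescence (CellTiter-Glo), normalised to DMSO and no-cell wells. HT-1080-IDH1KD cells, 750/well, had 48 h compound exposure at 37 °C.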
uPA generation = qHTS for Inhibitors of Cell Surface uPA Generation; actives 0.31% (n = 330,000); Potency, µM (top dose mostly 38.3 µM), inactives show at the top dose activity change, negative = inhibition, actives largely listed as inhibitors; cell surface uPA generation assay, qHTS; active = well fitted inhibition curve with a large enough effect; inconclusive = small, poorly fitted or top-dose-only effect; inactive = no such curve, though single readings can be large or run the other way; tested in mouse RAW 264.7 cells; note: potency is the fitted concentration of half-maximal effect; nearly all actives have a fitted effect of over 55% in size
* marks the source's active call; other numbers are inactive results; ? = inconclusive; nt = not tested or not shown. Most compounds without a hit are left out; they make up all but 19% or so of the library. Unless noted, calls come from the whole dose curve; as a rule, active = well fitted curve in the direction sought with a large enough effect; inconclusive = small, poorly fitted or top-dose-only effect, or another doubt; inactive = no such curve, though single readings can be large; an effect the other way counts as inactive or inconclusive. Unless noted, % is set by controls: 0 for no effect and ±100 for the full control effect.

SMILES	DT40 TDP1 no CPT	HT1080NT lethal	IL1B secr inh	DT40 TDP1 CPT	HT1080 IDH1KD tx	uPA generation
COc1ccc(CN(C)CC(=O)Nc2ccccc2C(=O)NC2CC2)cc1F	?	13%	-7	?	25%	3%
CN(C)c1ccc(-c2cncnc2NCCN2CCOCC2)cc1	1.2µM*	nt	nt	0.92µM*	nt	nt
Cc1nc(N)c(C#N)c(-c2ccccc2)c1C	?	0%	-13	-5%	-1%	1%
CCCCc1c(C)nc2c(-c3ccc(OC)cc3)c(C)[nH]n2c1=O	10µM*	nt	nt	16µM*	nt	nt
C/C(=N\Nc1nnc(-c2ccccc2)c(-c2ccccc2)n1)c1cccc([N+](=O)[O-])c1	8.2µM*	20%	13	7.3µM*	24%	nt
C[C@@H]1CCCCO[C@H](CN(C)Cc2ccc(C(=O)O)cc2)[C@H](C)CN([C@@H](C)CO)C(=O)c2cc(NC(=O)Nc3ccc(C(F)(F)F)cc3)ccc2O1	-7%	7%	27	-4%	-7%	nt
S=C1NCc2cncnc2N1	6%	12%	54	-1%	26%	nt
Cc1ccc(-c2cc(C(=O)Nc3cc([N+](=O)[O-])ccc3C)no2)cc1F	-1%	nt	nt	-19%	nt	nt
O=C(NC12CC3CC(CC(C3)C1)C2)N(Cc1ccccc1)Cc1ccncc1	18µM*	-10%	-28	13µM*	-8%	-13%
COc1ccc(CCNC(=O)C(=O)NCC2OCCN2S(=O)(=O)c2ccccc2)cc1OC (stereo not drawn)	-19%	-8%	-24	?	-2%	8%
Cc1nn(C(=O)c2ccc(Cl)cc2)c(C)c1S(=O)(=O)N1CCOCC1	-7%	nt	nt	-16%	nt	nt
Cc1nc(C(F)(F)F)ccc1C(=O)N1CCCC(C)(C(=O)O)C1 (stereo not drawn)	-10%	3%	1	-2%	22%	nt
CNc1ccc(C=O)cc1Cl	-3%	nt	nt	-1%	nt	nt
CCc1ccccc1N1CC(c2nc3ccccc3n2CCC2CCCCC2)CC1=O (stereo not drawn)	5.2µM*	nt	nt	5.8µM*	nt	nt
O=c1c2ccccc2n(Cc2ccccc2F)c(=O)n1-c1cccc(F)c1	15µM*	nt	nt	?	nt	nt
CCOC(=O)c1sc(N2C(=O)C(O)=C(C(=O)c3ccc(C)o3)C2c2ccc(OC)c(OC)c2)nc1C (stereo not drawn)	?	7%	-10	23µM*	6%	1%
O=C(O)/C=C/C(=O)Nc1ccccc1C(=O)OCC(=O)c1ccc2c(c1)OCCO2	7%	-15%	-75*	-8%	-15%	-15%
Cc1cc(NC(=S)N(CCCN2CCN(C)CC2)Cc2ccco2)ccc1Cl	-9%	-2%	-23	-12%	-11%	-12%
CC(C)C[C@H]1CN(CCCC[C@H]2CNC(=O)C(=O)N2CC2CCCCC2)C(=O)C(=O)N1Cc1ccccc1	?	6%	-72*	?	10%	nt
COc1ccc(S(=O)(=O)N(CCN2CCOCC2)Cc2cc(OC)ccc2OC)cc1	13µM*	1%	?	-13%	1%	-2%
Cc1c(O)ccc(NS(=O)(=O)c2ccccc2)c1C	-21%	7%	-8	8%	0%	-1%
COC(=O)c1cc2c(ccn2-c2ccc(F)cc2)n1Cc1ccc(OC)cc1	-4%	-3%	-9	2%	0%	0%
Cc1cc(OC(C)C(=O)N2CCN(CCc3ccccn3)CC2)ccc1Cl (stereo not drawn)	-25%	nt	nt	-29%	nt	nt
COc1ccc2c(c1)c[n+](C)c1c3cc(OC)c(OC)cc3ccc21	1.2µM*	9.2µM*	?	1.2µM*	10µM*	nt
O=[N+]([O-])c1ccccc1C(=Nc1ccccc1)c1c(O)cc(O)cc1O	18µM*	-2%	0	?	1%	nt
SMILES	DT40 TDP1 no CPT	HT1080NT lethal	IL1B secr inh	DT40 TDP1 CPT	HT1080 IDH1KD tx	uPA generation
Cc1ccc(COC[C@H](CC(C)C)N2CCN(C(=O)c3cccc(C(F)(F)F)c3)CCC2=O)cc1	?	?	-5	?	?	nt
COc1cc(/C=N/Nc2ccc(Cl)nn2)cc(OC)c1O	11%	24%	-8	12%	27%	?
CN1C(=O)/C(=C\C=C2/CCCN2C)N(C)C1=S	8%	11%	22	-17%	11%	1%
COc1cc(/C=C(/C#N)c2nc3ccccc3[nH]2)ccc1OCC(=O)Nc1ccccc1C	6.5µM*	-7%	7	3.3µM*	-3%	6%
C(=N/Nc1nc(-c2ccccc2)cc(-c2ccccc2)n1)/c1cccnc1	16µM*	-16%	-53*	?	-10%	-8%
CC[C@H](C)[C@@H](CN[C@H](C)CNC)NCCC(c1ccccc1)c1ccccc1	3.7µM*	?	0	5.2µM*	?	-30%
Cc1ccc(C(C)NC(=S)NCc2ccc(F)cc2)c(C)c1 (stereo not drawn)	16µM*	-8%	-16	21µM*	8%	18%
O=C(Cn1ncc(Cl)c(Cl)c1=O)NC(=O)NC1CCCCC1	2.9µM*	?	-103*	2.9µM*	6.5µM*	6%
CCN(CC)S(=O)(=O)c1ccc(N/N=C(\C)c2cccnc2)nc1	-5%	10%	-51*	3%	13%	?
COc1cc(Cl)c(C)cc1NC(=O)Cn1ncc2c([nH]c3ccccc32)c1=O	1%	nt	nt	-8%	nt	nt
Cc1c(C(=O)NCc2ccccc2)c(-c2ccccc2)nn1-c1ccccc1	?	8%	-3	23µM*	3%	nt
